Experimental data reported in PubChem BioAssay AID651599 (National Center for Advancing Translational Sciences (NCATS), 2012).
Inconclusive results are not listed. Entries that show only a call come without a potency. Activity calls are given as the source filed them. The call rests on the fitted dose curve; in most records, active means well fitted inhibition curve with a large enough effect; inconclusive means small, poorly fitted or top-dose-only effect; inactive means no such curve, though single readings can be large or run the other way.

The molecules below were run against Tumor susceptibility gene 101 protein (Homo sapiens) (UniProt Q99816) (assay: qHTS Assay for Iinhibitors of HIV-1 Budding by Blocking the Interaction of PTAP/TSG101: Hit Validation in TR assay). Details: Tsg101 binding domain + Texas Red-labeled PTAP peptide, fluorescence polarization, 20 min; series mostly up to 57.5 µM.
Procedure, shortened: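 Texas Red-PTAP peptide (50 nM) binding to Tsg101 binding domain (10 uM), both final, in pH 7.5 HEPES buffer, read as polarization after 20 min at room temperature; compounds pinned before peptide addition.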
Potency means the concentration at half of the fitted maximal effect.

Chain of Tumor susceptibility gene 101 protein (Homo sapiens) (Q99816 whole entry, looked up, the tested form may be a part): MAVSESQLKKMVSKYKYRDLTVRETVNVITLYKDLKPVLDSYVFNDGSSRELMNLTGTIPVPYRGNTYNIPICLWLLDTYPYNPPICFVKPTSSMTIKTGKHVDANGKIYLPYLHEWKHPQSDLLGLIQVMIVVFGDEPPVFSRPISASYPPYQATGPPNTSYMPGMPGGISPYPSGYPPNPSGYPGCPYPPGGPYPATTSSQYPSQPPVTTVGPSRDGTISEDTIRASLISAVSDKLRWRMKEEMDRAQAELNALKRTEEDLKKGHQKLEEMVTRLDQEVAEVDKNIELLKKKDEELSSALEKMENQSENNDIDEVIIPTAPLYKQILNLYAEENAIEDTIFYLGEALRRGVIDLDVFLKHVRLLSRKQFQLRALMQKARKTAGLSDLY

Row | Compound | Potency
1 | N#C/C(=C\c1ccccn1)c1nc2ccccc2s1 | inactive
2 | Cc1ccc(-c2nc(C=Nc3ccc(O)cc3)c(O)o2)cc1 | inactive
3 | CCN(C(=O)c1sc2nc3n(c(=O)c2c1C)CCCC3)c1ccccc1F | inactive
4 | COc1ccc(OC)c(/C=c2\sc3nc(-c4cccs4)nn3c2=O)c1 | inactive
5 | O=[N+]([O-])c1cc(Cl)cc(/C=N/NC(=S)Nc2ccc(S(=O)(=O)N3CCOCC3)cc2)c1O | inactive
6 | Cn1cccc1/C=C1\SC(=S)N(NC(=O)c2ccccc2Cl)C1=O | inactive
7 | O=c1c(/C=C(\O)c2ccc(F)cc2)nc2ccccc2n1-c1ccccc1 | inactive
8 | COc1ccc(N=Nc2nc3cc(Br)c(Br)cc3n2C)c(OC)c1 | inactive
9 | CN1C(=O)NC(c2ccccc2[N+](=O)[O-])C2=C1CCCC2=O (centres undefined) | inactive
10 | CCCN1C(=O)/C(=C\C=C2\N(CC)c3ccccc3C2(C)C)SC1=S | inactive
11 | N=c1c(S(=O)(=O)c2ccc(Br)cc2)cc2c(=O)n3ccccc3nc2n1Cc1ccccc1 | inactive
12 | CCN(CC)c1ccc(/C=C/C(=O)c2ccc(Br)cc2)cc1 | 16.3 µM (active)
13 | CCN(CC)C(=O)c1sc2nc(-c3cccs3)cc(-c3cccs3)c2c1N | inactive
14 | O=c1oc2c(CN3CCCCC3)c(O)ccc2cc1-c1nc2ccccc2[nH]1 | inactive
15 | COc1cccc(C(=O)c2sc3nc(-c4ccccc4)cc(C(F)(F)F)c3c2N)c1 | inactive
16 | COc1ccc(/C(O)=C/c2nc3ccccc3n(-c3ccccc3)c2=O)cc1 | inactive
17 | Cc1cccc(N=Nc2c(O)[nH]c3ccc(F)cc23)c1 | inactive
18 | O=S(=O)(Nc1cccc(-c2ccc(N3CCCCCC3)nn2)c1)c1cccc(F)c1 | inactive
19 | O=C1c2ccccc2-c2onc3ccc(NCc4ccco4)c1c23 | inactive
20 | O=[N+]([O-])c1cc(Cl)cc(/C=N/n2cnnc2)c1O | inactive

Row | Compound | Potency
21 | CC(=O)c1ccc(N2C(=O)C3C(C2=O)C(C(=O)c2ccc(Cl)cc2)N2CCCC32)cc1 (centres undefined) | inactive
22 | Clc1ccc(C2=CC(c3ccco3)n3ncnc3N2)cc1 (centres undefined) | inactive
23 | CC1=CC(=C(C#N)c2nc3ccccc3s2)C=C(C)N1c1ccc(F)cc1 | inactive
24 | O=[N+]([O-])c1cc(Cl)c2cccnc2c1O | inactive
25 | Cc1ccc(N2C(=O)c3cccc4c(N5CCN(C)CC5)ccc(c34)C2=O)c2cccnc12 | inactive
26 | CCSc1nnc(-c2sc3nnc(-c4ccccc4)c(-c4ccccc4)c3c2N)o1 | inactive
27 | O=C1/C(=C\c2ccc(-c3ccccc3Cl)o2)SC(=S)N1CC1CCCO1 (centres undefined) | inactive
28 | COCCCNC(=O)c1ccc2c3c(onc13)-c1ccccc1C2=O | inactive
29 | Cc1ccc(OC(=O)c2ccc3nc(C)sc3c2)cc1 | inactive
30 | COc1ccc(-c2cc(C(=O)N3CC(C)CC(C)C3)c3ccccc3n2)cc1OC (centres undefined) | inactive
31 | N#CC(C(=O)OC1CCCCC1)c1nc2ccccc2nc1N1CCOCC1 (centres undefined) | inactive
32 | CC(=O)c1cccc(-n2nnnc2SCC(=O)Nc2cc(C)on2)c1 | inactive
33 | Nc1ccc(-c2c3ccc(=O)cc-3oc3cc(O)ccc23)c(C(=O)O)c1 | inactive
34 | O=C(O)c1ccccc1C1=Nc2ccc(O)cc2Oc2cc(O)ccc21 | inactive
35 | COCCCNC(=O)C(C#N)c1nc2ccccc2nc1N1CCCC1 (centres undefined) | inactive
36 | COc1ccccc1N1C(C)=CC(=C(C#N)c2nc3ccccc3s2)C=C1C | inactive
37 | CCN(CC)c1ccc(/C=C(/C#N)c2nc3ccc(C)cc3[nH]2)c(OC(C)C)c1 | inactive
38 | CC(C)c1nnc(N2C(=O)C(O)=C(C(=O)c3cccs3)C2c2ccccc2)s1 (centres undefined) | inactive
39 | Cc1cc(=O)c2c([nH]1)c(C)cc1[nH]c(C)c(C)c12 | inactive
